Experimental data taken from the supplement of paper PMC3484114.
± gives the standard deviation.

Each compound was assayed on OVCAR-3-derived ovarian cancer stem-like cells (spheroids) (assay: cell growth relative to untreated control; higher = more growth (less inhibition)). Conditions: 2.29 µM; 96 h.
Method in brief: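 Viability of stem-like cells from OVCAR-3 spheroids was assessed with TOX8 resazurin fluorescence at ex 560/em 590 nm. The cells had been trypsin-dissociated, seeded at 50,000 cells/mL in stem cell medium in ultra-low attachment 96-well plates and preincubated 24 h, then treated with compounds at 2.29 uM for 96 h at 37°C, 5% CO2, in 4 replicate wells, with fluorescence read after 4 h. Results were converted to percent growth against untreated wells after blank subtraction and Grubbs outlier removal.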

| SMILES | cell growth |
| --- | --- |
| CCCCCCCCCCCCCCCC[N+](C)(C)Cc1ccc(F)cc1 | 54.1 ± 9.8% |
| O=c1ccc2ccc(CBr)cc2o1 | 84.2 ± 21% |
| NC(=O)c1csc(C2OC(CO)C(O)C2O)n1 (stereo not drawn) | 90.6 ± 11% |
| COc1c(O[C@@H]2O[C@H](CO)[C@@H](O)[C@H](O)[C@H]2O)cc2c(c1OC)-c1ccc(OC)c(=O)cc1[C@@H](NC(C)=O)CC2 | 119 ± 20% |
| Clc1ccccc1C(c1ccccc1)(c1ccccc1)n1ccnc1 | 106 ± 13% |
| Clc1ccc(C(c2ccccc2Cl)C(Cl)Cl)cc1 (stereo not drawn) | 128 ± 48% |
| CCN1CCC(O)(/C=C/c2ccc(C)cc2)C(C(=O)/C=C/c2ccc(C)cc2)C1 (stereo not drawn) | 98.5 ± 13% |
| COc1cc(NS(C)(=O)=O)ccc1Nc1c2ccccc2nc2ccccc12 | 41.4 ± 12% |
| Cc1ccc(NC(=O)c2cccc([N+](=O)[O-])c2O)c([N+](=O)[O-])c1 | 86.3 ± 17% |
| O=C1c2cccc(O)c2C(=O)c2c(O)cccc21 | 68.8 ± 19% |
| CCCC[S+]([O-])CC(CO)NC(=O)/C=C\c1c(C)[nH]c(=O)[nH]c1=O (stereo not drawn) | 105 ± 28% |
| O=C1Nc2c(Cl)cc(Cl)cc2C1=O | 22.4 ± 13% |
| CC1(O)C=CC(=O)C=C1 | 116 ± 12% |
| CCCCCCCCCCCCCCCCCCOP(=O)([O-])OCC[N+](C)(C)C | 51.1 ± 16% |
| O=S(=O)(c1cccc(N=C=S)c1)c1cccc(N=C=S)c1 | 111 ± 11% |
| CCOC(=O)/C=C/c1c(C)[nH]c(=O)[nH]c1=O | 91.2 ± 25% |
| COC1=CC(=O)c2c(ccc3ncnc(N)c23)C1=O | 79.1 ± 20% |
| C=C(NC(=O)C(=C)NC(=O)c1csc(C2=N[C@@H]3c4csc(n4)C4NC(=O)c5csc(n5)C([C@](C)(O)[C@@H](C)O)NC(=O)[C@H]5CSC(=N5)/C(=C/C)NC(=O)C(C(C)O)NC(=O)c5csc(n5)C3(CC2)NC(=O)[C@H](C)NC(=O)C(=C)NC(=O)C(=C)NC(=O)C(C(C)C)N[C@@H]2C=Cc3c([C@@H](C)O)cc(nc3[C@H]2O)C(=O)OC4C)n1)C(N)=O (stereo partly drawn) | 56.7 ± 21% |
